# Results: PubChem BioAssay AID893 (National Center for Advancing Translational Sciences (NCATS), 2007)
# Where “and” joins values, the source holds several entries; their conditions need not be identical. Identical values can stand only once. The whole screen tested about 75,000 compounds, of which about 5,700 (7.6%) were called active. Another 7% or so got no clear call; they are omitted. The list comes from a sample in which actives are over-represented; it also holds similar structures and randomly drawn compounds. A number with no mark means an inactive call. Calls come from the whole dose curve; as a rule, active = well fitted inhibition curve with a large enough effect; inconclusive = small, poorly fitted or top-dose-only effect; inactive = no such curve, though single readings can be large or run the other way.
# Molecular target: 3-hydroxyacyl-CoA dehydrogenase type-2 (Homo sapiens) (UniProt Q99714)
# Assay: qHTS Assay for Inhibitors of HSD17B4, hydroxysteroid (17-beta) dehydrogenase 4;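 note: the protocol describes HADH2 (HSD17B10) and not the HSD17B4 of the title; nearly all actives have a fitted effect of over 70% in size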
# Conditions: recombinant HSD17B10, NADH fluorescence kinetic; series mostly up to 57.1 µM; activity change, negative = inhibition: at the top concentration
# Outline: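 Activity followed as NADH fluorescence increase (ex 360, em 450 nm) every 30 seconds for 4 min, using final 90 uM beta-hydroxybutyryl CoA and 1 mM NAD+. Recombinant His-tagged enzyme, 20 nM, pH 9.0 Tris buffer, 15 min compound preincubation.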
# % is set by controls: 0 for no effect and ±100 for the full control effect; potency is the fitted concentration of half-maximal effect.
Structure (SMILES),Potency,"activity change, negative = inhibition"
Oc1ccc2c(c1)OCC1c3cc4c(cc3OC21)OCO4 (configuration not stated),–,-0.88%
COc1ccc(C(=O)CSc2nnc(COc3ccccc3)n2Cc2ccco2)cc1,–,-21.4%
COc1ccccc1N1CCN(C(=O)c2cc3c(-c4ccc(Cl)cc4)nn(C)c3s2)CC1,–,-6.74%
COc1cccc(Cn2c(=O)c(CCc3ccccc3)nc3cnc(N(C)C)nc32)c1,25.1 µM (active),–
CCOC(=O)c1c(NC(=O)c2ccc(Br)o2)sc2c1CCCC2,25.1 µM (active),–
CCOC(=O)C1C(=O)C=C(c2ccc(OC)cc2)CC1c1ccco1 (configuration not stated),20 µM (active),–
CCCOc1cccc(C(=O)Nc2nnn(CCC)n2)c1,–,11.2%
O=C1c2ccccc2C(=O)N1CCc1nn[nH]n1,–,-12.7%
COCCn1c(=O)c(CCc2ccccc2)nc2cncnc21,–,3.41%
Cc1ccc(C)n1C(Cc1ccccc1)C(=O)O (configuration not stated),10 µM (active),–
CCOc1ccc(C(=O)Nc2cc(OC)ccc2OC)cc1,–,-11.3%
Cc1ccc2c(c1)c1ncn(CCC3=CCCCC3)c(=O)c1n2C,31.6 µM (active),–
CC(C)NC(=O)N1CC[C@@]2(CCCN(C(=O)c3ccco3)C2)C1,–,4.84%
COC(=O)c1cc(S(=O)(=O)NC2CCN(Cc3ccccc3)CC2)cn1C,–,-3.37%
CC/C(=N\O)C(C)(C)/[N+]([O-])=C/c1ccc(Br)cc1,–,15.6%
O=C1CC(c2cccc(Br)c2)C2=C(CCCC2=O)N1 (configuration not stated),–,11.3%
Cc1nc2cnc(N3CCN(C)CC3)nc2n(CCC#N)c1=O,31.6 µM (active),–
Cn1cccc1C(=O)Nc1nccs1,–,1.39%
c1ccc(CCN2CCN=C2Cc2ccccc2)cc1,–,7.62% [at 11.4 µM]
CCOC(=O)CSC1=C(C#N)C(c2sccc2C)CC(=O)N1 (configuration not stated),–,14.8%
N#CC1=C(N)Oc2cc(O)ccc2C1C1CCCCC1 (configuration not stated),–,-8.01%
CCOC(=O)CSc1nccc(N(C)C)c1C#N,–,-0.126%
CCOc1ccc2[nH]c(=O)c(C(c3nnnn3CCOC)N3CCOCC3)cc2c1 (configuration not stated),10 µM (active),–
O=C(c1cc(C(F)(F)F)cc(C(F)(F)F)c1)N1CCC2(CCCN(c3ccccn3)C2)CC1,–,-20.2%

Structure (SMILES),Potency,"activity change, negative = inhibition"
c1ccc(CSCCc2ccncc2)cc1,–,1.7% [at 11.4 µM]
CCCCCC(=O)Nc1ccc2oc(-c3ccncc3)nc2c1,31.6 µM (active),–
CN(C)CCOC(=O)C(c1ccccc1)C1(O)CCCC1 (configuration not stated),–,3.1%
COc1ccc(-n2c(C)nc3c(cnn3-c3ccccc3)c2=O)cc1,–,1.94%
Brc1cccc(-c2nnc3n2CCC3)c1,–,0.616%
COC(=O)C1=C(C)N(Cc2ccccc2)C2=C3C(=O)N(c4ccccc4)C(=O)C3[C@@](O)(C(=O)OC)C(=O)N2C1c1ccccc1 (some centres not stated),–,6.04% [at 11.4 µM] and 0.0692% [at 11.4 µM]
Cc1noc(NS(=O)(=O)c2ccc(NC(=O)C34CCC(CC3)C4)cc2)c1C,–,8.81%
O=C(O)C(O)[C@@](O)(Cc1ccc(O)cc1)C(=O)O (some centres not stated),–,-0.363%
COc1ccc(-c2ccnc(SCC(=O)N3CCOCC3)n2)cc1,25.1 µM (active),–
CC(=O)Nc1ccc(S(=O)(=O)N2CCCC2C(=O)O)cc1 (configuration not stated),–,-5.4%
COCCCNC(=O)COc1cc(C)c(Cl)c(C)c1,–,0.176%
COc1ccc(C(=O)n2nc(-c3ccc(Cl)cc3)nc2N)cc1OC,–,-5.6%
COC(=O)c1ccc(C(NC(=O)OCc2ccccc2)/C(C)=C/[C@@H](C)C(=O)NCc2cc(C)on2)cc1 (some centres not stated),–,-4.34%
COc1ccccc1Cn1c(=S)[nH]c2cc(C(=O)N3CCN(C)CC3)ccc2c1=O,–,0.149%
COc1c(C(=O)N2CCCC2)ccc2ccccc12,–,4.92%
COC(=O)c1ccc(NC(=O)CSc2nnc(Cc3cccn3C)n2-c2ccc(F)cc2)cc1,–,7.48%
COc1ccc(N2C(=O)C3CCCN3C2c2cc(OC)c(OC)cc2OC)cc1 (configuration not stated),–,3.49%
CCOC(=O)C1=C(O)CSC1=Nc1cccc(Cl)c1,–,5.61%
CCCc1[nH]nc2c1C(C1CC=CCC1)C(C#N)=C(N)O2 (configuration not stated),–,-17.4%
COC(=O)CC1C(C)(C)C(OC(C)=O)C2CC3=C4CC(=O)OC(c5ccoc5)[C@]4(C)CCC3[C@@]1(C)C2=O (some centres not stated),–,-4.16%
CN1CCN(c2ncncc2-c2ccc(C(=O)N(C)C)cc2)CC1,–,-0.154%
COC(=O)c1ccc(N(CC(=O)NC2CCCC2)C(=O)CNC(=O)c2ccco2)cc1,–,3.14%
OC(COc1cccc(OCC(O)CN2CCCC2)c1)CN1CCCC1 (configuration not stated),–,8.82%
